PP1 inh – PP1-alpha (human) inhibition in PP5 counter-screen; purified PP1alpha, OMFP fluorescence; inhibition, % at 6.7 µM; 320,000 compounds, 0.9% hits; AID 2235;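 active = inhibition above the mean inhibition of all tested compounds plus 3 SD, computed separately for each screening campaign, cut at about 15% in these data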
Target sequence (P62136 whole entry, looked up): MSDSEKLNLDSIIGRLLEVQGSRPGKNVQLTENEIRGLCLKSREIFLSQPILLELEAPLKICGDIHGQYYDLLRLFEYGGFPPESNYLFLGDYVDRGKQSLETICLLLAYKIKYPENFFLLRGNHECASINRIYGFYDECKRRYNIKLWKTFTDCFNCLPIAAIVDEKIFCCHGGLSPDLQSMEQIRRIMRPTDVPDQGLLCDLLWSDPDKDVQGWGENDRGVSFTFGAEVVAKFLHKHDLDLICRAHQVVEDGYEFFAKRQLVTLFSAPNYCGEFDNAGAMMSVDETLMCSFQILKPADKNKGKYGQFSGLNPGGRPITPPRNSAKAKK
Calb FLC – affects C. albicans growth with fluconazole; C. albicans CaCi-2 (fluconazole-resistant clinical isolate) + fluconazole, Alamar Blue growth, 48 h; growth inhibition, % (concentration not given with the values); 300,000 compounds, 0.57% hits; AID 1979;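 active = growth inhibition above about 58% in most replicates, limit read from the data, passing the limit was not always enough; inconclusive = exactly half the replicates above a set limit; inactive = most replicates below a set limit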;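 note: all wells also contain fluconazole at 8 µg/ml as a sub-toxic cotreatment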
CSC inhib – cancer stem cell inhibition; AID 2717; cancer stem cell-like cells viability, luminescence; 300,000 compounds, 1.1% hits; inhibition, % at 7.5 µM; in the data active = inhibition above about 75%; inconclusive = no clear call, values can overlap the other calls; tested in HMLE shEcad cells
ALR H2O2 inh – human ALR oxidase inhibition via reduced H2O2; purified ALR, DTT oxidation, H2O2 HRP-luminol luminescence; inhibition, % (test concentration not listed); 290,000 compounds, 3.8% hits; AID 485317;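 active = mean replicate inhibition above about 79%, with every replicate also reaching it, limit read from the data; inconclusive = only one of the two criteria met; inactive = mean below limit and not every replicate reaching it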
Target sequence (P55789 whole entry, looked up): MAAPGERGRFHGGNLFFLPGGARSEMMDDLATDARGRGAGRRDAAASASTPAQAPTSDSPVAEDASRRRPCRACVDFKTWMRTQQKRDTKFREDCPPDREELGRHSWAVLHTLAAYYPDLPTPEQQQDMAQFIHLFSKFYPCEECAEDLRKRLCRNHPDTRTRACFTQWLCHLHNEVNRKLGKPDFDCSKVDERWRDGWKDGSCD
PP5 inh – PP5 (human) phosphatase inhibition; P53041; purified PP5c, OMFP substrate fluorescence; inhibition, % at 6.7 µM; 320,000 compounds, 0.18% hits; AID 1987;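 active = inhibition above the campaign's mean inhibition across all tested compounds plus 3 SD, cut at about 9.5% in these data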
Numbers stand for hits; – = inactive; ? = inconclusive; · = no result shown. In the library only some 5.4% were active in any assay of this set; here they are far more common.

SMILES	PP1 inh	Calb FLC	CSC inhib	ALR H2O2 inh	PP5 inh
CCCN(CC(=O)Nc1ccccc1C)C(=O)c1ccc(=O)n(Cc2ccccc2)n1	–	–	–	–	–
O=C(Nc1ccsc1C(=O)NC1CC1)c1ccccc1	–	–	–	–	–
CCOC(=O)c1c(CN2CCN(c3ccccc3)CC2)oc2ccc(O)cc12	–	–	–	–	–
COc1cc(/C=N/NC(=O)c2ccc(=O)[nH]n2)ccc1O	–	–	–	99.3	–
CC1S/C(=N/N=C/c2ccco2)N(Cc2ccc(F)cc2)C1=O (stereo not drawn)	–	–	–	–	–
COc1ccc(NC(=O)CSc2nc3ccccc3c(=O)n2CCCN2CCC(C)CC2)c(OC)c1	–	–	–	·	–
COc1ccc(C(=O)NCC(=O)N2CCC(C)CC2)cc1OC	–	–	–	–	–
Cc1cc(C)nc(NCC(O)COc2ccccc2C)n1 (stereo not drawn)	–	–	–	–	–
C=CCn1c(SCC(N)=O)nnc1-c1ccccc1O	–	–	–	–	–
S=C(NCCN1CCOCC1)N/N=C/c1cccs1	–	–	–	–	–
CC/C(=C/c1ccccc1)c1cccc2[nH]c3c(OC)cccc3c12	–	–	131	–	–
COc1ccc(/C=N/n2c(-c3ccccc3)n[nH]c2=S)cc1	–	–	–	–	–
COc1ccccc1OCC(=O)Nc1ccc(N2CCOCC2)cc1N1CCOCC1	–	·	–	–	–
CC(NS(=O)(=O)c1ccc(Cl)cc1)C(=O)NCc1ccco1 (stereo not drawn)	–	–	–	–	–
C=Cn1ccnc1P(=S)(c1ccc2c(c1)c1ccccc1n2CC)c1nccn1C=C	–	–	106.2	–	–
COc1cc(/C=C2\SC(N3CCC(C)CC3)=NC2=O)ccc1O	–	–	–	90	–
COc1ccc(CS(=O)(=O)/C(Cl)=C(/Cl)C(=O)Nc2ccc(OC)nc2)cc1	–	–	109	98	–
CC1(C)CC(=O)C2=C(C1)OC(N)=C(C#N)C2c1cccs1 (stereo not drawn)	–	–	–	95.7	–
Cc1ccc(Cc2nnc(SCC(=O)Nc3ccccc3)n(N)c2=O)cc1	–	–	–	97.7	–
CCN(c1ccc(NC(=O)COC(=O)c2ccc3ccccc3n2)cc1)C(C)C	–	–	–	96	–
CC(=O)Nc1ccc(SCc2ncc(-c3ccccc3)o2)cc1	–	–	–	99	–
COCC(C)NC(=O)CCS(=O)(=O)c1nc(-c2ccc(OC)cc2)cc(C(F)(F)F)n1 (stereo not drawn)	–	–	–	97	–
CCN(C(=O)COC(=O)/C=C/c1cccc(Cl)c1)c1c(N)n(Cc2ccccc2)c(=O)[nH]c1=O	–	·	–	–	–
C=C(C)C(=O)Nc1ccc2c(c1)OCCOCCOCCO2	17.4	–	–	–	–
CC(C)=C(NC(=O)c1ccccc1)C(=O)N/N=C/c1ccc(O)cc1	–	–	–	98.8	–
SMILES	PP1 inh	Calb FLC	CSC inhib	ALR H2O2 inh	PP5 inh
CC(=O)c1ccc(N2CCN(C(=O)C3(S(=O)(=O)c4ccc(Cl)cc4)CC3)CC2)cc1	–	–	–	–	–
Cn1c(CN2CCN(c3cccc(Cl)c3)CC2)nc2ccccc21	–	–	–	–	–
CCOC(=O)c1[nH]c2ccccc2c1NC(C)=O	–	–	–	–	–
CC(C)Cc1csc(NC(=O)c2ccc(F)cc2)c1C(=O)O	–	–	121	–	–
S=c1[nH]nc(-c2ccc3ccccc3n2)n1-c1ccc2c(c1)OCCO2	–	–	–	90	–
CC1=CC(C)(C)Nc2ccc(OC(=O)CN3C(=O)CCC3=O)cc21	–	–	·	99	–
O=C(Cn1nnc(-c2cccs2)n1)OC1CCCCC1	–	–	–	–	–
CCOC(=O)c1sc(N/N=C/c2ccc(N(C)C)cc2)nc1C	–	–	–	–	–
Nc1ccc(Oc2ccc(Br)cc2)cc1	–	–	–	–	–
CC(C)Cc1nc2oc3c(Cl)ncnc3c2c2c1CCCC2	–	–	76.2	–	–
CC(=O)Nc1ccc(NC2CCCCC2NS(=O)(=O)c2ccccc2)cc1 (stereo not drawn)	–	–	–	99	–
Cc1nc2ccccn2c1C(=O)N/N=C/c1ccc([N+](=O)[O-])o1	–	100	–	–	–
COc1ccc(C)cc1NC(=S)NNC(=O)c1c(Br)cnn1C	–	72.4	–	·	–
Cc1ccc(C(=O)NC2c3ccccc3-c3ccccc32)cc1	–	–	82.5	–	–
COc1ccc(C)cc1-n1c(SCC(=O)Nc2cc(C)on2)nc2sc(C)c(C)c2c1=O	–	–	–	–	–
Oc1ccc(-c2n[nH]c(C(F)(F)F)c2-c2ccccc2)c(O)c1	–	–	–	97	–
Cc1nn(C)c(C(=O)N/N=C/c2ccccc2)c1[N+](=O)[O-]	–	–	–	–	–
Cn1c(N2CCOCC2)c(/C=N/OC(=O)c2ccc(F)cc2)c2ccccc21	–	94	–	–	–
CCOC(=O)CSC1=Nc2ccccc2C2=NC(CC(=O)NCc3cccs3)C(=O)N12 (stereo not drawn)	–	–	–	–	–
Cc1c(/C=C2\NC(=O)NC2=O)c2ccccc2n1C	–	–	–	98.3	–
CCc1[nH]nc(C(=O)NC2CCCN(Cc3ccccc3F)C2)c1C (stereo not drawn)	–	–	–	–	–
Cc1ccc(-c2cc(C(=O)N3CCN(c4ccc(O)cc4)CC3)c3ccccc3n2)cc1	·	·	78.7	–	·
CC(=O)Cn1ncc(Br)c(Br)c1=O	·	–	·	·	·
COc1ccc(-c2csc(Nc3ccc(C)cn3)n2)cc1	–	–	–	–	–
Nc1cc([N+](=O)[O-])ccc1Nc1ccccc1	–	–	–	99	–
SMILES	PP1 inh	Calb FLC	CSC inhib	ALR H2O2 inh	PP5 inh
O=C(N/N=C/c1cccnc1)c1[nH]ncc1Br	–	–	–	·	–
O=C(Nc1ncc(Cc2cccc([N+](=O)[O-])c2)s1)c1ccco1	–	–	97	–	–
COc1ccc(-c2csc(N(CC3CCCO3)C(=O)c3ccco3)n2)cc1 (stereo not drawn)	–	98	–	·	–
N#Cc1ccccc1CSc1nc2ccc(NC(=O)c3ccccc3C(=O)O)cc2s1	–	–	–	99	–
C/C(=N\NC(=O)CSc1nnc(C)s1)c1ccc(O)cc1	–	–	–	98.7	–
Cc1ccc(N(CC(=O)NCc2ccc3c(c2)OCO3)S(C)(=O)=O)cc1	–	–	–	·	–
Cc1nc(C#N)c(N/N=C/c2cccc(Cl)c2)o1	–	–	–	97	–
CC1(C)OC(=O)C(=CNCCc2ccc(O)cc2)C(=O)O1	–	–	–	88	–
O=C(Nc1ccc(Cl)cc1)c1nc[nH]c1C(=O)NCCN(CCNC(=O)c1[nH]cnc1C(=O)Nc1ccc(Cl)cc1)CCNC(=O)c1[nH]cnc1C(=O)Nc1ccc(Cl)cc1	·	·	101	–	·
COc1cccc(NC(=S)NNC(=O)CCn2cc([N+](=O)[O-])cn2)c1	–	–	–	83.2	–
